Measured values published in PubChem BioAssay AID743286 (National Center for Advancing Translational Sciences (NCATS), 2014).
About 340 (31%) of roughly 1,100 compounds were called active. Another 40% or so got no clear call; they are omitted. Calls come from the whole dose curve; as a rule, active = well fitted inhibition curve with a large enough effect; inconclusive = small, poorly fitted or top-dose-only effect; inactive = flat fitted curve, though single readings scatter. These entries were drawn from the full list.

molecular target: Phosphatidylinositol 5-phosphate 4-kinase type-2 alpha (Homo sapiens) (UniProt P48426); assay: qHTS for Inhibitors of PI5P4K: Confirmation in Primary Assay; conditions: PI5P4Kalpha enzyme, ADP-Glo luminescence, 60 min; series mostly up to 76.9 µM; note: nearly all actives have a fitted effect of over 65% in size
How it was run: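 Enzyme/substrate mix dispensed, compound transferred by pin tool, ATP (5 microM final) added to start; incubated 60 min RT. ADP-Glo reagent 1 (45 min) then reagent 2 (30 min); luminescence measured.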
Potency is the fitted concentration of half-maximal effect.

Chain of Phosphatidylinositol 5-phosphate 4-kinase type-2 alpha (Homo sapiens) (P48426 whole entry, looked up): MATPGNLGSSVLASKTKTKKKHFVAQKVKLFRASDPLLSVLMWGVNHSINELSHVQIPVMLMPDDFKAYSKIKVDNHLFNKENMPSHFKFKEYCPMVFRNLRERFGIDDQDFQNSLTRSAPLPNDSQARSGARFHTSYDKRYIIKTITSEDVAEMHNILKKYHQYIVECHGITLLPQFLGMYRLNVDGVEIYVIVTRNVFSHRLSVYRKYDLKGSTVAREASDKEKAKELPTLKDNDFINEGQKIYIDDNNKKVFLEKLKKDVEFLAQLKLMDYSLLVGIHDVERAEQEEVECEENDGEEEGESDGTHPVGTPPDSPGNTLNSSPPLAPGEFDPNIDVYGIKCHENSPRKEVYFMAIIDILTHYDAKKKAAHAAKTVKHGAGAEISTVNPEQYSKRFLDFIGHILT

Potency, active:
COc1ccc(NC(=O)c2cc(-c3ccco3)nc3ccccc23)cc1S(=O)(=O)N1CCOCC1 6.31 µM, Cc1cc2[nH]c3c4ccccc4nc(C)c3c2cc1C 28.2 µM, CCCCCCNC(=O)c1cc(-c2ccco2)nc2ccccc12 7.08 µM, N#Cc1c(SCC(=O)Nc2nc3ccccc3s2)sc2c(O)cc(=O)[nH]c12 6.31 µM, COc1ccc(S(=O)(=O)/N=C2\C=C(NS(=O)(=O)c3ccccc3)C(=O)c3ccccc32)cc1 31.6 µM, Cn1c(=O)c2[nH]c(-c3ccc(S(=O)(=O)O)cc3)nc2n(C)c1=O 12.6 µM, O=C1Nc2ccc(C(=O)c3ccco3)cc2/C1=C/c1cc(Cl)c(O)c(Cl)c1 0.207 µM, CCN(CC(=O)Nc1ccc(NC(C)=O)cc1)Cc1c(O)ccc2cc(Br)ccc12 15.8 µM, COc1cc2nc(Nc3ccc(C)c(Cl)c3)nc(N)c2cc1OC 15.8 µM, Cc1cccc(NC(=O)CNC(=O)c2cccc(-n3cccc3)c2)c1C 6.31 µM, Cc1ccc(-c2csc(NS(=O)(=O)c3cccc(F)c3)n2)o1 11.2 µM, CCOc1ccc(C(Nc2cccnc2)c2cc(Cl)c3cccnc3c2O)cc1 (configuration not stated) 6.31 µM, NC(=O)c1ccsc1NC(=O)c1ccc([N+](=O)[O-])o1 12.6 µM, c1coc(-c2ccc3nncn3c2)c1 15.8 µM, CCc1ccc(N2CSC3=C(C#N)C(c4cccs4)CC(=O)N3C2)cc1 (configuration not stated) 12.6 µM, CCCCC1=CC2=CC(=O)C(C)(OC(=O)C3CCCC3)C(=O)C2=CO1 (configuration not stated) 15.8 µM, COc1ccc(S(=O)(=O)N2CCN(C(=O)c3cc4c(s3)CCC4)CC2)cc1 7.08 µM, CCCN(C(=O)c1cc(-c2ccco2)nc2ccccc12)c1c(N)n(Cc2ccccc2)c(=O)[nH]c1=O 15.8 µM, O=S(=O)(c1ccc2nc(-c3ccco3)c(-c3ccco3)nc2c1)N1CCOCC1 15.8 µM, O=c1c2ccccc2cnn1-c1nc2ccccc2[nH]1 25.1 µM, O=S(=O)(O)c1cc(O)c2cc(Nc3ccccc3)ccc2c1 2 µM, O=C(Nc1cccc(S(=O)(=O)NC2=NCCC2)c1)c1cc(-c2ccco2)nc2ccccc12 2.51 µM, COc1ccc2c([N+](=O)[O-])c(Cl)[nH]c2c1 10 µM, Cc1sc2ncnc(NC(C)C(=O)O)c2c1C (configuration not stated) 3.98 µM, O=C(NC(c1ccc(Cl)cc1)c1cc(Cl)c2cccnc2c1O)c1cccnc1 (configuration not stated) 22.4 µM, COCCN(C(=O)COC(=O)c1cc2c(s1)CCC2)c1c(N)n(Cc2ccccc2)c(=O)[nH]c1=O 3.16 µM, N#Cc1cc(-c2ccccc2)nn1-c1ccccc1 10 µM, O=C(c1ccc(Br)cc1)c1cc2ccc(O)cc2oc1=O 11.2 µM, c1ccc(-c2cc3nc(NCC4CC4)nc(NCC4CCCCC4)c3s2)cc1 20 µM, O=C(NCc1ccco1)c1c2c(nc3ccccc13)CCC2 10 µM, Cc1ccc(NC(=O)CN(C)C(=O)c2cccc(-n3cccc3)c2)cc1 20 µM, Cc1cccc(NC(c2ccc(O)cc2)c2ccc3ccc(C)nc3c2O)n1 (configuration not stated) 22.4 µM, Cc1csc(NC(=O)c2cc(-c3ccco3)nc3ccccc23)n1 10 µM, COc1ccc(NC(=O)CSc2sc3c(O)cc(=O)[nH]c3c2C#N)c(OC)c1 14.1 µM, Cc1nc(N)sc1-c1csc(Nc2cccc(C(=O)O)c2)n1 15.8 µM

Potency, inactive:
O=C(Nc1ccccc1Cl)c1ccc2nccnc2c1, NS(=O)(=O)c1cccc(NC(=O)CSc2nnnn2-c2ccccc2)c1, O=c1oc2cc(O)ccc2cc1-c1ccc(F)cc1, O=S(=O)(Nc1ccccc1N1CCCCC1)c1ccc(Cl)s1, O=C(CSc1n[nH]c(-c2cccnc2)n1)OC1CCCCC1, O=C(O)C1CSC(c2coc3ccccc3c2=O)N1 (configuration not stated), COc1ccc(N2CC(O)=C(c3nc(-c4ccccc4)cs3)C2=N)cc1, CC(=O)N1c2ccc(S(=O)(=O)NCCC(=O)N(C)C3CCCCC3)cc2CC1C (configuration not stated), Cc1oc(-c2ccc(Cl)cc2)cc1C(=O)N1CCC1(C)C(=O)O (configuration not stated), COC(=O)c1c[nH]c(=O)c2ccccc12, Cc1noc(C)c1CCC(=O)N1CCCC(CCC(=O)NCc2ccc(F)c(F)c2)C1 (configuration not stated), COc1ccc(C2CC(=O)N3CN(c4ccc(C)c(Cl)c4)CSC3=C2C#N)cc1OC (configuration not stated), COc1ccc(NC(C)=O)cc1NC(=O)CSc1nc2ncccc2[nH]1, Cc1ccc2c(c1)N(CC(=O)N1CCCCCC1)C(=O)C(C)O2 (configuration not stated), COc1ccc(C(CNC(=O)c2ccc(OCc3cscn3)cc2)N2CCCC2)cc1 (configuration not stated), COC(=O)CNC(=O)C1Cc2ccccc2CN1S(=O)(=O)c1cccs1 (configuration not stated), CCOC(=O)N1CCN(C(=O)CCS(=O)(=O)c2ccc3c(c2)CCN3C(=O)CC)CC1, O=C(Cn1cncn1)NCc1ccccc1Br, COc1ccc(CCCc2nnc(SCc3nc4ccccc4c(=O)[nH]3)n2C)cc1, Cc1ccc2c(CC(=O)OCC(=O)N(CC(C)C)c3c(N)n(Cc4ccccc4)c(=O)[nH]c3=O)coc2c1, O=S1(=O)CC(N2CCSCC2)CN1Cc1cn(Cc2ccc(F)cc2)nn1 (configuration not stated), CC(C)(C)c1ccc(NC(=O)C2=CC=CN3CCS(=O)(=O)N=C23)cc1, CCc1cc(=O)oc2cc(C)c(CN3CCCCC3)c(O)c12, Cc1ccc([N+](=O)[O-])cc1NC(=O)CCSc1ccc(Cl)cc1, CN(C)S(=O)(=O)c1cccc(C(=O)OCC(=O)Nc2sccc2C(N)=O)c1, Cc1cc(NC(=O)Nc2ccccc2[N+](=O)[O-])no1, CCOc1ccc(OCc2ccc(C(=O)N3CCOCC3)cc2)cc1, CC1(C)Cc2cccc(OCC(=O)NCCOc3ccccc3)c2O1, CC(=O)Nc1ccc(NC(=S)Nc2ccc(Br)cc2)cc1, COc1ccccc1CNc1nc(Nc2cccc(-c3cnco3)c2)c2sccc2n1, O=C(NCCCCc1ccccc1)c1cccc(NC(=O)C2CC2)c1, c1ccc2c(OCCCCN3CCOCC3)cccc2c1, O=C(Nc1nnc(-c2ccncc2)o1)c1ccccc1, CCCn1c(N)c(N(CCOC)C(=O)c2cc(-c3ccco3)nc3ccccc23)c(=O)[nH]c1=O, Cc1ccc(Nc2nc(C)c3c(n2)CC(C)CC3=O)c(C)c1 (configuration not stated), O=C(Nc1nnc(SCc2ccc(Cl)cc2)s1)c1ccco1, O=C(CSc1nc2c(cnn2-c2cccc(Cl)c2)c(=O)[nH]1)NCC1CCCO1 (configuration not stated), O=C(CCN1CCc2ccccc2C(c2ccccc2)C1)c1ccc2c(c1)OCCO2 (configuration not stated), Cn1c(=O)c2c(-c3ccccc3)n(-c3cccc(O)c3)cc2n(C)c1=O, Cc1cc(C(=O)OCC(=O)Nc2cc(S(=O)(=O)N3CCOCC3)ccc2Cl)c(C)o1, CN(C)C(=S)NCc1ccccc1, COc1ccccc1CNc1nc(NCc2cccc(OC)c2OC)c2sccc2n1, COC(=O)c1ccccc1NC(=O)CN1CCC(n2nnc3cc(C(F)(F)F)ccc32)CC1, Cc1cc(C(=O)OCC(=O)Nc2c(F)cccc2F)c(C)n1-c1ccccc1, COCc1ccc2oc(C(=O)O)cc2c1, COc1ccc(N(C(=O)c2ccccc2)S(=O)(=O)c2cccs2)cc1, COC(=O)CSc1nc(C)cc(C)n1, COc1cc(Br)cc(CNc2ccc(F)c([N+](=O)[O-])c2)c1O, CCCCOc1ccc(S(=O)(=O)NC(=O)C2(C)CCN2C(=O)CCc2ccccc2)cc1 (configuration not stated), CN1CCN(C(c2ccccc2)c2ccc(Cl)cc2)CC1 (configuration not stated), CC(CNC(=O)c1ccc(Br)o1)NC(=O)c1ccc(Br)o1 (configuration not stated), CN1OC[C@@H]2CN3C(=O)N(c4cccc5ccccc45)c4ccccc4[C@@H]3C[C@@H]21, CCOC(=O)[C@]12CCCC=C1N(Cc1ccccc1)C(=O)[C@H](CC(=O)NCCCOC)C2, COCc1cc(N2CCCCC2)nc(-c2ccccc2)n1, CC(=O)NC(c1ccc(C)cc1)c1cc([N+](=O)[O-])c2cccnc2c1O (configuration not stated), CCOc1ccc(CC(=O)Nc2sc(Cc3ccccc3)c(C)c2C(N)=O)cc1OCC, COc1cc(OC)cc(-c2nnc(NC(=O)CCS(=O)(=O)c3ccc(C)cc3)o2)c1, Cc1ccc(C(c2nnnn2CS(=O)(=O)c2ccc(C)cc2)N2CCC(C)CC2)cc1 (configuration not stated), Cc1ccc(CSCC(=O)N2CCOCC2)cc1, OC(c1ccc(Cl)c(F)c1)c1ncc(-c2ccc(Oc3ccccc3)cc2)[nH]1 (configuration not stated), O=C(O)c1ccc(Cl)c(S(=O)(=O)Nc2ccc3[nH]c(=O)[nH]c3c2)c1, CCC(C)c1nc2ccsc2c(N2CCOC2=O)c1-c1ccccc1 (configuration not stated), O=C(Nc1cccc(Cl)c1)N1CCCC1, Cc1ccc(NC(=O)Nc2cccs2)cc1, Cc1nc2ccccc2nc1OCC(=O)NCc1ccc2c(c1)OCO2, CC(C)(NC(=O)c1ccccc1)c1nc2ccccc2s1, CCCCC(=O)N(Cc1ccc2c(c1)OCO2)Cc1nc2ccccc2c(=O)[nH]1
